Test results published in PubChem BioAssay (NCI).
Values joined by “and” are separate entries in the source; they are usually repeats but may differ in a detail not shown here. Identical values can stand only once. About 83,000 compounds went through this panel and 20% of them were active in at least one assay; those are over-represented in the sample as a whole.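 Activity criterion: percent growth below 10, measured after cells in 96-well plates were exposed to a single compound concentration for 48 hours.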 Active and inactive are the calls of the source.

Key:
Assay in all cases: NCI-60 one-dose screen, 48 h (100 = growth as untreated, 0 = no growth, -100 = all killed)
Conditions in all cases: 10 µM unless noted
SK-MEL-2 melanoma = system: SK-MEL-2 melanoma
EKVX NSCLC = system: EKVX NSCLC
SN12C renal = system: SN12C renal
UO-31 renal = system: UO-31 renal
TK-10 renal = system: TK-10 renal
ACHN renal = system: ACHN renal
CAKI-1 renal = system: CAKI-1 renal
A498 renal = system: A498 renal
CCRF-CEM leukemia = system: CCRF-CEM leukemia
MOLT-4 leukemia = system: MOLT-4 leukemia
SR leukemia = system: SR leukemia
RPMI-8226 leukemia = system: RPMI-8226 leukemia
OVCAR-8 ovarian = system: OVCAR-8 ovarian
OVCAR-5 ovarian = system: OVCAR-5 ovarian
OVCAR-4 ovarian = system: OVCAR-4 ovarian
SK-OV-3 ovarian = system: SK-OV-3 ovarian
IGROV1 ovarian = system: IGROV1 ovarian
OVCAR-3 ovarian = system: OVCAR-3 ovarian
HS 578T breast = system: HS 578T breast
NCI/ADR-RES ovarian = system: NCI/ADR-RES ovarian

SMILES	growth (SK-MEL-2 melanoma)	growth (EKVX NSCLC)	growth (SN12C renal)	growth (UO-31 renal)	growth (TK-10 renal)	growth (ACHN renal)	growth (CAKI-1 renal)	growth (A498 renal)	growth (CCRF-CEM leukemia)	growth (MOLT-4 leukemia)	growth (SR leukemia)	growth (RPMI-8226 leukemia)	growth (OVCAR-8 ovarian)	growth (OVCAR-5 ovarian)	growth (OVCAR-4 ovarian)	growth (SK-OV-3 ovarian)	growth (IGROV1 ovarian)	growth (OVCAR-3 ovarian)	growth (HS 578T breast)	growth (NCI/ADR-RES ovarian)
O=[N+]([O-])c1ccc2[nH]c3nccc(NCc4cccc(Cl)c4)c3c2c1	93% (inactive)	50.8% (inactive)	86.5% (inactive)	87.2% (inactive)	72.8% (inactive)	68.2% (inactive)	60.2% (inactive)	71.4% (inactive)	79.6% (inactive)	75.9% (inactive)	50.5% (inactive)	82.9% (inactive)	37.5% (inactive)	86.3% (inactive)	-35% (active)	91.9% (inactive)	93.1% (inactive)	49.8% (inactive)	17.5% (inactive)	64.4% (inactive)
N#Cc1ccccc1OCC(=O)Nc1nc2c(s1)COc1ccccc1-2	88.7% (inactive)	86.7% (inactive)	96.2% (inactive)	72.4% (inactive)	140% (inactive)	102% (inactive)	99.2% (inactive)	130% (inactive)	96% (inactive)	77.5% (inactive)	-19.5% (active)	96.8% (inactive)	106% (inactive)	85.4% (inactive)	99.1% (inactive)	94.7% (inactive)	-3.12% (active)	110% (inactive)	99.7% (inactive)	104% (inactive)
COc1ccc(-c2ccc(-c3ccc(C(=N)N)cn3)o2)cc1Cl	83.1% (inactive)	70.4% (inactive)	44.5% (inactive)	52.4% (inactive)	94.4% (inactive)	17.3% (inactive)	40.2% (inactive)	80.5% (inactive)	-4.6% (active)	10.7% (inactive)	-28.3% (active)	-35.5% (active)	12.3% (inactive)	68.6% (inactive)	38.8% (inactive)	84.8% (inactive)	68.7% (inactive)	-13.2% (active)	59.1% (inactive)	82.8% (inactive)
O=C(Nc1ccc(F)cc1)c1cc2cc(Nc3nc(-c4ccccc4)nc4ccccc34)ccc2oc1=O	104% (inactive)	108% (inactive)	104% (inactive)	83.4% (inactive)	97.3% (inactive)	105% (inactive)	101% (inactive)	102% (inactive)	106% (inactive)	92.9% (inactive)	86.6% (inactive)	97.9% (inactive)	100% (inactive)	106% (inactive)	111% (inactive)	98.2% (inactive)	101% (inactive)	105% (inactive)	103% (inactive)	95.5% (inactive)
CCCCCC#CC1OC23CCCCC2C(C#N)(C(=N)O3)C1(C#N)C#N (stereo not given)	93% (inactive)	97.1% (inactive)	93% (inactive)	97.1% (inactive)	108% (inactive)	102% (inactive)	101% (inactive)	93.6% (inactive)	88.4% (inactive)	99.9% (inactive)	87% (inactive)	93.3% (inactive)	85.8% (inactive)	102% (inactive)	108% (inactive)	111% (inactive)	99.4% (inactive)	117% (inactive)	94.1% (inactive)	102% (inactive)
COc1nc2ccc(C)cc2cc1/C=[N+](\[O-])c1ccccc1	100% (inactive)	77.8% (inactive)	90.1% (inactive)	59.4% (inactive)	116% (inactive)	83.5% (inactive)	82.3% (inactive)	75.6% (inactive)	46.6% (inactive)	82.8% (inactive)	39.9% (inactive)	69.1% (inactive)	95.3% (inactive)	92.6% (inactive)	83.7% (inactive)	79.9% (inactive)	75.2% (inactive)	96.6% (inactive)	91% (inactive)	81.1% (inactive)
CCN(CC)CCOc1ccccc1C	101% (inactive)	112% (inactive)	98.7% (inactive)	95% (inactive)	107% (inactive)	101% (inactive)	102% (inactive)	106% (inactive)	102% (inactive)	103% (inactive)	111% (inactive)	103% (inactive)	102% (inactive)	97.2% (inactive)	111% (inactive)	103% (inactive)	109% (inactive)	117% (inactive)	119% (inactive)	124% (inactive)
O=C(N=Nc1c(O)[nH]c2ccccc12)Nc1ccccc1Cl	102% (inactive)	86.6% (inactive)	86.4% (inactive)	68.1% (inactive)	107% (inactive)	99% (inactive)	80.5% (inactive)	96.5% (inactive)	91.9% (inactive)	93.3% (inactive)	77.1% (inactive)	84.8% (inactive)	97.5% (inactive)	93.6% (inactive)	71% (inactive)	94.4% (inactive)	65.3% (inactive)	101% (inactive)	89.4% (inactive)	93% (inactive)
O=C(/C=C/c1ccc(Cl)s1)c1ccc(Cl)s1	100% (inactive) and 109% (inactive)	98.3% (inactive)	93.3% (inactive) and 91% (inactive)	82.8% (inactive)	94.9% (inactive) and 88.9% (inactive)	93.9% (inactive) and 101% (inactive)	92.4% (inactive)	97.8% (inactive)	94.8% (inactive) and 90.7% (inactive)	95.1% (inactive) and 88.9% (inactive)	78.3% (inactive) and 87% (inactive)	89.9% (inactive) and 66.8% (inactive)	107% (inactive) and 102% (inactive)	86.5% (inactive) and 101% (inactive)	84.5% (inactive)	94.5% (inactive) and 102% (inactive)	88.9% (inactive)	97.3% (inactive) and 99.3% (inactive)	96.8% (inactive)	104% (inactive) and 99.1% (inactive)
N#CC1=C(N)Oc2c(sc3c(Br)cccc23)C1c1ccccn1 (stereo not given)	2.4% (active)	53.4% (inactive)	43.9% (inactive)	46.7% (inactive)	64.6% (inactive)	47.3% (inactive)	87.4% (inactive)	37.9% (inactive)	22.1% (inactive)	28.9% (inactive)	12.7% (inactive)	30% (inactive)	53.8% (inactive)	72% (inactive)	88.6% (inactive)	27.2% (inactive)	43.1% (inactive)	14.3% (inactive)	45.5% (inactive)	14.6% (inactive)
CCCCC1COc2cccc3c2N1C=C/C3=C\C(=O)N(C)c1cccc(Cl)c1 (stereo not given)	121% (inactive)	95.8% (inactive)	94.2% (inactive)	78% (inactive)	112% (inactive)	98.5% (inactive)	78.9% (inactive)	94.6% (inactive)	97.2% (inactive)	86.6% (inactive)	94.9% (inactive)	92.3% (inactive)	97.1% (inactive)	102% (inactive)	72.8% (inactive)	95.3% (inactive)	103% (inactive)	96.4% (inactive)	99.8% (inactive)	97.7% (inactive)
CCOc1ccc(N2C(N)=NC(N)=NC2(C)C)cc1	-0.847% (active) and 107% (inactive)	93.9% (inactive)	32.2% (inactive) and 96.9% (inactive)	42% (inactive) and 96.6% (inactive)	40.9% (inactive)	44.6% (inactive) and 102% (inactive)	13.3% (inactive) and 98.4% (inactive)	-5.18% (active) and 72.7% (inactive)	9.4% (active) and 79.8% (inactive)	39.2% (inactive) and 81.5% (inactive)	5.52% (active) and 92.7% (inactive)	-4.32% (active) and 90% (inactive)	25.8% (inactive) and 91.2% (inactive)	55.6% (inactive) and 100% (inactive)	42.4% (inactive) and 108% (inactive)	15.7% (inactive) and 80.1% (inactive)	45.7% (inactive) and 80.8% (inactive)	-35.8% (active) and 107% (inactive)	35.9% (inactive) and 96% (inactive)	9.74% (active) and 101% (inactive)
C#CCOCC1CN(C)C(=O)O1 (stereo not given)	116% (inactive)	115% (inactive)	103% (inactive)	97.1% (inactive)	110% (inactive)	105% (inactive)	104% (inactive)	107% (inactive)	98.9% (inactive)	89.6% (inactive)	69.7% (inactive)	110% (inactive)	94.1% (inactive)	126% (inactive)	116% (inactive)	133% (inactive)	108% (inactive)	109% (inactive)	109% (inactive)	109% (inactive)
Cc1ccccc1SSc1ccccc1C	24.3% (inactive)	114% (inactive)	84.9% (inactive)	78.4% (inactive)	85.5% (inactive)	0.0765% (active)	60.5% (inactive)	96.2% (inactive)	79% (inactive)	83.9% (inactive)	65.4% (inactive)	98.5% (inactive)	84.1% (inactive)	75.5% (inactive)	94.5% (inactive)	96.9% (inactive)	84.6% (inactive)	120% (inactive)	97.7% (inactive)	86.4% (inactive)
